Measured values reported in PubChem BioAssay AID1240 (Sanford-Burnham Center for Chemical Genomics, 2008).
Screen size: about 50,000 compounds; about 800 (1.6%) showed an effect of 50% or more. Only a selection was taken, and strong results are over-represented in it overall.

target: Bcl-2-like protein 10 (Homo sapiens) (UniProt Q9HD36); test: Phenotype converters, Bcl-B/TR3 peptide binding displacement, primary biochemical FP (AID 1240); details: GST-Bcl-B / FITC-TR3 peptide fluorescence polarization; stronger effect = higher value; compound at 3.75 mg/L;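 further: 0% = Bcl-B with tracer peptide and DMSO and 100% = tracer peptide lacking Bcl-B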
Sequence (Q9HD36 whole entry, looked up): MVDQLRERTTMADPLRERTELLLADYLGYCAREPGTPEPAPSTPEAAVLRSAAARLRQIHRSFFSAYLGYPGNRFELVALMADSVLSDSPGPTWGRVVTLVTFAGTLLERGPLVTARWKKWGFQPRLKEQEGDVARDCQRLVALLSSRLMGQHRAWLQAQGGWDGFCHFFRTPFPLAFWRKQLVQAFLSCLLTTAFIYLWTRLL

Compound	displacement
COc1cc(C=C2C(=O)NC(=O)NC2=O)ccc1OCCSc1ccc(C)cc1	64.1%
O=C(NCc1ccccn1)C(=O)N/N=C/c1ccccc1C(F)(F)F	-19.3%
O=c1c2ccccc2nc(/C=C\c2ccccc2O)n1-c1cccc2ccccc12	-6.6%
CCOc1cc(OCC)cc(C(=O)Nc2ccc3oc(-c4ccc(OC)cc4)nc3c2)c1	4.2%
O=C(/C=C/c1ccc(-c2ccc(Cl)cc2)o1)c1ccccc1	41.8%
O=C1/C(=C/C2CC=CCC2)SC(=S)N1C1CCS(=O)(=O)C1 (stereo unspecified)	9.6%
COc1ccc(CCN=CC2=C(O)CC(c3ccccc3)CC2=O)cc1OC (stereo unspecified)	1.2%
COc1ccc(/C=C2\N=C(c3ccccc3F)OC2=O)c(OC)c1	72.1%
Cc1ccc(-c2nc(-c3cc4cc([N+](=O)[O-])cc(Br)c4oc3=O)cs2)c(C)c1	95.2%
COc1ccc(/C=C/C(=O)O)cc1S(=O)(=O)NCc1ccccc1	7.2%
COCCNCCOc1c(C)cc(Cl)cc1C	7.2%
CCOc1cccc(C(=O)Nc2cc(-c3nc4cc(C)cc(C)c4o3)ccc2C)c1	9.5%
CC(=O)N1C(=O)/C(=C\C(=O)c2ccc([N+](=O)[O-])cc2)c2ccccc21	0.8%
O=C1C(=O)N(c2ccccc2Br)C(=O)N1c1cccc(Cl)c1	5.7%
CCOc1cc(/C=C2/C(=O)ON=C2c2ccc(Cl)cc2)ccc1OC	118%
COc1ccc(N2C(=O)NC(=O)/C(=C\c3ccc(C)cc3)C2=O)cc1	-6%
O=C(Cc1ccc(Cl)cc1)NNC(=O)C1CCCO1 (stereo unspecified)	2.5%
COc1cc([N+](=O)[O-])ccc1-c1ccc(/C=C(/C#N)C(=O)Nc2cccc(Br)c2)o1	92.4%
O=C(Nc1ccccc1C(=O)N=Nc1c(O)[nH]c2ccc([N+](=O)[O-])cc12)c1ccccc1	-1.3%
CC(=O)OC1(C#CCl)CCCCC1	-8.7%
COc1ccc([N+](=O)[O-])cc1-c1ccc(/C=C2\C(=O)NC(=O)N(c3ccc(Cl)cc3)C2=O)o1	25.1%
Cc1cccc(N2CCN(C3=NC(=O)/C(=C/c4ccc(-c5cccc([N+](=O)[O-])c5)o4)S3)CC2)c1	9.8%
CCOC(=O)C1=C(O)/C(=C/c2ccc(N(C)C)cc2)SC1=Nc1ccc(OC)cc1	3.8%

Compound	displacement
CN(C)CCOC(=O)C12CCC3CC(CC(C3)C1)C2	11.3%
CS(=O)(=O)N(Cc1ccc(Cl)cc1)c1ccc(C(=O)NCc2ccco2)cc1	-14.6%
COc1ccccc1NC(=O)C1=C(C)NC(=O)NC1c1cccc([N+](=O)[O-])c1 (stereo unspecified)	-7.1%
Nc1nnc2c(n1)-c1ccccc1C2=O	1%
O=[N+]([O-])c1ccccc1-c1ccc(/C=C/c2ccc3ccccc3n2)o1	97.9%
O=C1/C(=C/C=C/c2ccccc2)SC(=S)N1C1CCS(=O)(=O)C1 (stereo unspecified)	56.9%
COc1cccc(/C=N/Nc2nc(-c3ccc(C)cc3)nc3ccccc23)c1O	3.4%
O=C1c2ccccc2C(=O)c2c(NC3CCCCC3)cccc21	-2.9%
COc1ccc(CC(=O)N2CCN(c3cccc(Cl)c3)CC2)cc1OC	2%
Cc1ccc(N2C(=O)NC(=O)/C(=C/c3ccc(-c4ccc(F)cc4)o3)C2=O)cc1	40.5%
Cc1ccc(NC(=O)CN(c2ccc(C(C)C)cc2)S(=O)(=O)c2ccccc2)c(C)c1	5.6%
O=C1NC(=O)N(c2ccccc2)C(=O)/C1=C\c1cccn1-c1cccc([N+](=O)[O-])c1	-2.6%
O=C(O)CCCCCN1C(=O)C(O)=C(C(=O)/C=C/c2ccccc2)C1c1ccccc1 (stereo unspecified)	4.7%
COc1ccc(-c2ccc(/C=C/c3cc(C(F)(F)F)[nH]c(=O)n3)o2)c([N+](=O)[O-])c1	78.8%
COc1cc(C(=O)N2CCN(Cc3cccc(C(F)(F)F)c3)CC2)cc(OC)c1OC	3.1%
COc1ccc(/C=C2\SC(=O)NC2=S)cc1	67.8%
Cc1cc(/C=C2\C(=O)NC(=O)N(c3ccc4c(c3)OCO4)C2=O)c(C)n1-c1ccccc1	16.1%
O=C(NC1CCS(=O)(=O)C1)/C(=C\c1ccc(Br)cc1)NC(=O)c1ccccc1 (stereo unspecified)	1.9%
O=C(CSc1nc2sc3c(c2c(=O)[nH]1)CCCC3)NCc1ccccc1	-18.5%
COc1ccc(-c2nc(=S)c3c(n2Cc2ccccc2)CCCC3)cc1	10.1%
COc1cccc(/C=C(\C#N)c2nc(-c3ccc(Br)cc3)cs2)c1	-7.3%
Cc1cc(/C=C2/SC(=S)NC2=O)c(C)n1-c1ccccc1	-39.7%
COC(=O)c1ccccc1P(C)(C)=O	1%

Compound	displacement
COc1ccc(C(NC(C)=O)NC(C)=O)cc1OC	6.3%
N#CC(C#N)=Cc1ccc(-c2ccc3c(c2)COC3=O)o1	109%
COc1ccc(NC(=O)c2cnccn2)cc1	105%
N#C/C(=C\c1ccc(-c2cccc(C(F)(F)F)c2)o1)c1ccc(Cl)cc1	-15.3%
O=C(Nc1c(C(=O)N2CCC(Cc3ccccc3)CC2)cnn1-c1ccccc1)c1cccc(F)c1	3.5%
COc1ccc(/C=C/C(=O)/C=C/c2ccc(N(C)C)cc2)cc1	-3%
COc1ccc(S(=O)(=O)N(CC(=O)N[C@@H]2CCCC[C@H]2O)c2ccc(C)cc2)cc1OC	0.1%
Cc1ccc(OCC(=O)N/N=C\c2ccc(-c3ccc([N+](=O)[O-])cc3)o2)cc1	116%
COc1ccc(N(Cc2ccc(C(=O)NC3CCCC3)cc2)S(=O)(=O)c2ccccc2)cc1	-14.5%
O=C(CC1Nc2ccccc2NC1=O)Nc1ccc(Br)cc1 (stereo unspecified)	-5.1%
Cc1ccc(-c2nn(-c3ccccc3)cc2/C=C(\C#N)C(N)=O)o1	61.7%
COc1ccc(OCCCCN2CCN(C)CC2)cc1	-5.8%
Nc1nc2nc(C(F)(F)C(F)(F)C(F)(F)C(F)(F)F)cc(=O)n2[nH]1	-1.7%
CN1CCC(O)N1C(=O)c1ccccc1O (stereo unspecified)	12.7%
O=C1c2ccc3c4c(ccc(c24)C(=O)N1Cc1ccco1)CC3	9.5%
COc1cc(C=C2C(=O)NC(=O)NC2=O)ccc1OCCOc1ccc(C)cc1	32.2%
CCOC(=O)C1=C(c2ccccc2)N=c2s/c(=C\c3cccnc3)c(=O)n2C1c1cc(OC)ccc1OC (stereo unspecified)	-3%
CCCC(=O)NC(c1ccco1)c1c(O)ccc2ccccc12 (stereo unspecified)	6.6%
O=C1NC(=O)/C(=C\c2cc3c(cc2[N+](=O)[O-])OCO3)S1	6.8%
COc1ccc(/C=C2/Sc3ccccc3C2=O)cc1Br	116%
CC(=O)NC1=NC(=O)/C(=C\c2ccc(-c3ccc(Cl)c(C(=O)O)c3)o2)S1	-115%
O=C(NN1C(=O)/C(=C/c2ccc(O)cc2)SC1=S)c1ccccc1Br	-72.2%
O=C(/C=C/c1ccc(Cl)cc1)Nc1ccc(-c2nc3ccccc3o2)c(O)c1	-0.3%

Compound	displacement
O=C(/C=C/c1ccc([N+](=O)[O-])cc1)Nc1ccc(F)cc1	-2.7%
N#C/C(=C/c1ccc(Cl)cc1)C(=O)Nc1cccc(Br)c1	-9.8%
O=[N+]([O-])c1ccc(N2CCN(S(=O)(=O)c3ccc(Cl)cc3)CC2)c(C(F)(F)F)c1	8.3%
CCCCOC(=O)c1cccc(NC(=O)c2ccc(OC)cc2)c1	-3.1%
CN(C)c1ccc(NC(=O)c2ccc(Br)cc2)cc1	48.8%
CCCOc1ccc(N2C(=O)C3C4C=CC(C4=C(C)C)C3C2=O)cc1 (stereo unspecified)	9.9%
CCOC(=O)C1=C(C)NC(C)=C(C(=O)OCC)C1c1ccc(F)cc1	0%
Cc1c(C(=O)O)cccc1-n1c(=O)c2cc3c(=O)n(-c4cccc(C(=O)O)c4C)c(=O)c3cc2c1=O	14%
O=c1oc2cc(OCc3ccc(F)cc3)ccc2cc1-c1nc2ccccc2s1	52.5%
COc1ccc(C(=O)Nc2cccc(NC(=O)c3ccc(F)cc3)c2)cc1Br	2.2%
Cc1ccc(-c2csc(/C(C#N)=C/c3sccc3C)n2)cc1C	11.7%
C=CCN1C(=O)/C(=C\c2cn(CCOc3cccc(OC)c3)c3ccccc23)SC1=S	91.7%
COc1cc2c(cc1NCc1cccc([N+](=O)[O-])c1)oc1ccccc12	-6.6%
Fc1ccc(-c2ccc(/C=N/n3cnnc3)o2)cc1	7.8%
O=C(c1cccc(F)c1)N1CCN(C(=O)c2cccc(Cl)c2)CC1	-18.6%
O=C(CSc1nnnn1-c1ccccc1)Nc1ccccc1[N+](=O)[O-]	1.7%
CN1C(=O)/C(=C\c2ccc(OCCOc3ccc([N+](=O)[O-])cc3)cc2)SC1=S	-0.4%
O=c1sc2ccccc2c(N2CCN(c3ccccc3)CC2)c1[N+](=O)[O-]	-11.1%
CN(C)c1ccc(-c2nc3cc(NC(=O)c4cccc(Br)c4)ccc3o2)cc1	62.5%
CC(=O)NC1=NC(=O)/C(=C\c2sccc2C)S1	98.2%
CCSc1nnc2c(n1)OC(c1ccc(OCc3ccccc3)cc1)Nc1ccccc1-2 (stereo unspecified)	120%
CCOc1cccc(-c2cc(C(=O)Nc3cc(C)ccn3)c3ccccc3n2)c1	2%
O=C(O)CCC(=O)Nc1ccc(S(=O)(=O)N2CCCCCC2)cc1	3%

Compound	displacement
O=S(=O)(c1ccc(Cl)cc1)n1cccc1	6.8%
O=S(=O)(NC(c1cccs1)C(Cl)(Cl)Cl)c1ccc(Cl)cc1 (stereo unspecified)	7%
COc1ccccc1C(=O)Nc1ccc2oc(-c3ccncc3)nc2c1	135%
COc1ccccc1-c1coc2c(CN3CCN(C)CC3)c(O)ccc2c1=O	-1.3%
O=c1n(Cc2ccccc2Cl)c2cc(N3CCOCC3)c([N+](=O)[O-])cc2n1Cc1ccccc1Cl	-9.7%
NNC(=O)COc1ccccc1OCCOCCOc1ccccc1OCC(=O)NN	-10.4%
O=C(CSc1nc2ccccc2s1)Nc1nc2ccccc2s1	7.4%
c1ccc(Oc2cccc(CSc3nnnn3-c3ccccc3)c2)cc1	1%
COc1cc(/C=C2\SC(=S)N(C)C2=O)cc(Br)c1O	-47.9%
COc1cc(C(=O)Nc2ccc(Br)cn2)cc(OC)c1OC	-1.3%
O=c1/c(=C/c2cn(Cc3ccc(F)cc3)c3ccccc23)sc2nc3ccccc3n12	2.3%
C=CCN1C(=O)/C(=C\c2cc(Br)ccc2OCCOc2cccc(OC)c2)SC1=S	-43.6%
COc1ccc(N2C(=O)NC(=O)/C(=C/c3cn(CCOc4ccccc4OC)c4ccccc34)C2=O)cc1	87.6%
COC(=O)C1=C(C)N(c2ccc(C)c(C)c2)/C(=C/c2ccc(OC)cc2)C1=O	14.1%
Cc1ccc2nc(-c3ccc(C)c(NC(=O)c4ccc5ccccc5c4)c3)oc2c1	-11.3%
C(=C(\c1ccccc1)c1nc2ccccc2[nH]1)/c1ccco1	2.2%
O=C(O)C(Cc1ccccc1)n1c(O)c(/C=C2\C=Nc3ccccc32)sc1=S (stereo unspecified)	-2.3%
COc1cc(OC)c(NC(=O)c2ccccc2C)cc1Cl	-12%
O=C1c2ccccc2C(=O)C12OC(c1ccc(Br)cc1)C1(C(=O)c3ccccc3C1=O)C2c1ccc(F)cc1 (stereo unspecified)	2.6%
